Experiments:
Experiment in all cases: DAPPL (digital affinity profiling via proximity ligation, sequencing); 10 mM Tris-HCl pH 7.5, 50 mM NaCl, 1 mM DTT, 4% glycerol, room temperature, 30 min; GST-TFs on glutathione beads, 16-mer random dsDNA library, 0.1% formaldehyde crosslink after washing; high values mean tight binding
FEV = biological target: T1, FEV (Homo sapiens, UniProt Q99581 1-238); details: protein: recombinant; tags: N-terminal GST; dsDNA, one strand shown
T1 sequence: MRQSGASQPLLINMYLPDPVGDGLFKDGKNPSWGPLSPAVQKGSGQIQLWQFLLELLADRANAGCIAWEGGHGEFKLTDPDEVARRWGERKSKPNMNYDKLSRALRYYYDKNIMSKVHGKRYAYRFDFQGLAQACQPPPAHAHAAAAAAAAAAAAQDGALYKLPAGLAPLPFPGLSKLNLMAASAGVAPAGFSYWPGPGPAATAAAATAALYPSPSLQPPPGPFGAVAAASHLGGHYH
Method in brief: (§1)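 Human transcription factors were made in yeast as GST fusions, captured on glutathione beads and barcoded with DNA. With a tag-only sample included, the pool was incubated with 200 nmole of a random double-stranded 16-mer DNA library in Tris/NaCl/DTT/glycerol buffer at room temperature for 30 min, then crosslinked with 0.1% formaldehyde after washing, ligated by proximity, amplified and sequenced. For binding signal, each hexamer's read frequency for a factor is divided by its frequency for the tag-only sample.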

ETV5 = ETV5 (Homo sapiens, UniProt P41161 1-510); details: protein: recombinant; tags: N-terminal GST; dsDNA, one strand shown
Method in brief: as §1

HSF1 = HSF1 (Homo sapiens, UniProt Q00613 1-529); details: protein: recombinant; tags: N-terminal GST; chain copies: 3; dsDNA, one strand shown
Method in brief: as §1

SPIC = biological target: T2, SPIC (Homo sapiens, UniProt Q8N5J4 1-248); details: protein: recombinant; tags: N-terminal GST; dsDNA, one strand shown
T2 sequence: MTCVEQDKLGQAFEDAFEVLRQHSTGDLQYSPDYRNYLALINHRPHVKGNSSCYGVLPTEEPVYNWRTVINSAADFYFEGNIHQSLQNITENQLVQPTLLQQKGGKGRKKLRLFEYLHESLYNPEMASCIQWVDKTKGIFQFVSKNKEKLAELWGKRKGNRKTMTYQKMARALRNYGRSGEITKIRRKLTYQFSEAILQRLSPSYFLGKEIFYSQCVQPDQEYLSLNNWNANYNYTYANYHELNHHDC
Method in brief: as §1

ELF4 = ELF4 (Homo sapiens, UniProt Q99607 1-663); details: protein: recombinant; tags: N-terminal GST; dsDNA, one strand shown
Method in brief: as §1

ELK4 = biological target: T3, ELK4 (Homo sapiens, UniProt P28324-2 1-405); details: protein: recombinant; tags: N-terminal GST; dsDNA, one strand shown
T3 sequence: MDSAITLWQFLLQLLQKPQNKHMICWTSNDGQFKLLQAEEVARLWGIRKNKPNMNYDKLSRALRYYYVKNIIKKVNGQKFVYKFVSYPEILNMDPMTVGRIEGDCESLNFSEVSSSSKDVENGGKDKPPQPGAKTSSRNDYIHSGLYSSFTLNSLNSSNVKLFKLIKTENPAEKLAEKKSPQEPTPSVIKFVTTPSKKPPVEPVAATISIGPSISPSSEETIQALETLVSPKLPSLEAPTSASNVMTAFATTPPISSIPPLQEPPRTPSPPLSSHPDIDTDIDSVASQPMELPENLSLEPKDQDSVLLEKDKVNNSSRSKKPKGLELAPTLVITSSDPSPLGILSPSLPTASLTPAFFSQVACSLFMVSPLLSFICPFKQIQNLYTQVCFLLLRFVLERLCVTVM
Method in brief: as §1

ETV2 = biological target: T4, ETV2 (Homo sapiens, UniProt O00321 1-342); details: protein: recombinant; tags: N-terminal GST; dsDNA, one strand shown
T4 sequence: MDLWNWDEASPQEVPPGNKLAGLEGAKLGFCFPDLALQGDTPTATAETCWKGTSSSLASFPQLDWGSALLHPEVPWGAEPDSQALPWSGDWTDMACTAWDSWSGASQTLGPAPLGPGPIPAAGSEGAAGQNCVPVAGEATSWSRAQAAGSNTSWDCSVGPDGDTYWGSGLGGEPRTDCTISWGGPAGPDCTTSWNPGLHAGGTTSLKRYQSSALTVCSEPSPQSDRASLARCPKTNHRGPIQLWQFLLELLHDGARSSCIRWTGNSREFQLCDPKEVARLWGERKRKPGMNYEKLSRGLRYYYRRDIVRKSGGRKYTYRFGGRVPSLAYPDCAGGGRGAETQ
Method in brief: as §1

ELF3 = biological target: T5, ELF3 (Homo sapiens, UniProt P78545 1-371); details: protein: recombinant; tags: N-terminal GST; dsDNA, one strand shown
T5 sequence: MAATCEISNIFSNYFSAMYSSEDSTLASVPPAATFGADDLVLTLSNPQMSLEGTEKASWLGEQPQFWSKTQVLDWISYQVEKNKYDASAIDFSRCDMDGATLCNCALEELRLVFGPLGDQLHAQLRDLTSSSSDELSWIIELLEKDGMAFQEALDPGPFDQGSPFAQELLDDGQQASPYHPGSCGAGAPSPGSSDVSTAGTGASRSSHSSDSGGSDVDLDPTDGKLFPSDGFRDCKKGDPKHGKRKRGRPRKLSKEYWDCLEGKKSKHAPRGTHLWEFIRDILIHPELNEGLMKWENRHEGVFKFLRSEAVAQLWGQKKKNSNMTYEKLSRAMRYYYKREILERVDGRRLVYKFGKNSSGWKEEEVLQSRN
Method in brief: as §1

CRX = CRX (Homo sapiens, UniProt O43186 1-299); details: protein: recombinant; tags: N-terminal GST; dsDNA, one strand shown
Method in brief: as §1

ETV1 = ETV1 (Homo sapiens, UniProt P50549 1-477); details: protein: recombinant; tags: N-terminal GST; dsDNA, one strand shown
Method in brief: as §1

ERF = biological target: T6, ERF (Homo sapiens, UniProt P50548 1-548); details: protein: recombinant; tags: N-terminal GST; dsDNA, one strand shown
T6 sequence: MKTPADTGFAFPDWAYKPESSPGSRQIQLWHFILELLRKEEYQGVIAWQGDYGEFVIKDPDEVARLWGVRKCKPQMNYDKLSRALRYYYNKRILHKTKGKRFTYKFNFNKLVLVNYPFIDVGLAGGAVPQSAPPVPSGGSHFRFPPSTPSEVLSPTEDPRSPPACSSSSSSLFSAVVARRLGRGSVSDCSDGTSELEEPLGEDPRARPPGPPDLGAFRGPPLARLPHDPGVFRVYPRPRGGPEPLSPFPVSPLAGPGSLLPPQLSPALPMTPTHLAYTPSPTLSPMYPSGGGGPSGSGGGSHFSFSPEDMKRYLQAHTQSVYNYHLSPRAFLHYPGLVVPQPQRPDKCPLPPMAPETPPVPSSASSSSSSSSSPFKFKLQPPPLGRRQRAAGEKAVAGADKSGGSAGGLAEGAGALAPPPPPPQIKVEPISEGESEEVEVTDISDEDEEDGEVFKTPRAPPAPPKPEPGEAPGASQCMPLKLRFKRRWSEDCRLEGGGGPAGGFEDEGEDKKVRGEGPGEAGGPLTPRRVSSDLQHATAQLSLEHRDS
Method in brief: as §1

ETV3L = biological target: T7, ETV3L (Homo sapiens, UniProt Q6ZN32 1-361); details: protein: recombinant; tags: N-terminal GST; dsDNA, one strand shown
T7 sequence: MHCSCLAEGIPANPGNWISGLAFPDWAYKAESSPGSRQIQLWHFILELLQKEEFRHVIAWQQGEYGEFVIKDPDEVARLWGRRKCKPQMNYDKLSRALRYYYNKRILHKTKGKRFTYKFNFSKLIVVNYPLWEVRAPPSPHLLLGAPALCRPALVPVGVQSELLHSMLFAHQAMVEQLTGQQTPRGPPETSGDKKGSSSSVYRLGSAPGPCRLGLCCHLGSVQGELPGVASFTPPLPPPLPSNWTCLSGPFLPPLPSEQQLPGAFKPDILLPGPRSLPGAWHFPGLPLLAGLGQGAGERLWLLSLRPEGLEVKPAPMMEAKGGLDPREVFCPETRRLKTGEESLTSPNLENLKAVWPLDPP
Method in brief: as §1

ETS2 = biological target: T8, ETS2 (Homo sapiens, UniProt P15036 1-469); details: protein: recombinant; tags: N-terminal GST; dsDNA, one strand shown
T8 sequence: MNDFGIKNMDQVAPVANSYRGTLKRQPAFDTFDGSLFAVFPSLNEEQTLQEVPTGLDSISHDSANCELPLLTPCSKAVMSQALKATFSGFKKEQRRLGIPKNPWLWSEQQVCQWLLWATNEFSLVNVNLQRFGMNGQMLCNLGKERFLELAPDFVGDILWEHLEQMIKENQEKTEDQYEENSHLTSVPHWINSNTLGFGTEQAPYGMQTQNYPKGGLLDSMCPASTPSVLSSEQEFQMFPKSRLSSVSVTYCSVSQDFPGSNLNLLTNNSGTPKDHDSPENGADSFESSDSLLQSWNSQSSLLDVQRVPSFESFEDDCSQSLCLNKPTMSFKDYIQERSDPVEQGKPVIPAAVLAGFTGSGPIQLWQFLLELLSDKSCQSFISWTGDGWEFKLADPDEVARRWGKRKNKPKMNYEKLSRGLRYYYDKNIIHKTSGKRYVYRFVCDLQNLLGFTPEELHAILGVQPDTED
Method in brief: as §1

SPDEF = biological target: T9, SPDEF (Homo sapiens, UniProt O95238 1-335); details: protein: recombinant; tags: N-terminal GST; dsDNA, one strand shown
T9 sequence: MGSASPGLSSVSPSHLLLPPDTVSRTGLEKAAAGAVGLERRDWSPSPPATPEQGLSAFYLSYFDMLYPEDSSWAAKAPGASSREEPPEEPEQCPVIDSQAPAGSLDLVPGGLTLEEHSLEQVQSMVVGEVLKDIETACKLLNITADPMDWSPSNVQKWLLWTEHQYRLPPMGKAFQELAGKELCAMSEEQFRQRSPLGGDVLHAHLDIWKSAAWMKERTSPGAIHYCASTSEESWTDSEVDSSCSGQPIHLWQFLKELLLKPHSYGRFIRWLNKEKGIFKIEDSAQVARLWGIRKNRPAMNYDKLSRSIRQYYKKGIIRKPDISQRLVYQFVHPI
Method in brief: as §1

ETV7 = biological target: T10, ETV7 (Homo sapiens, UniProt Q9Y603 1-341); details: protein: recombinant; tags: N-terminal GST; dsDNA, one strand shown
T10 sequence: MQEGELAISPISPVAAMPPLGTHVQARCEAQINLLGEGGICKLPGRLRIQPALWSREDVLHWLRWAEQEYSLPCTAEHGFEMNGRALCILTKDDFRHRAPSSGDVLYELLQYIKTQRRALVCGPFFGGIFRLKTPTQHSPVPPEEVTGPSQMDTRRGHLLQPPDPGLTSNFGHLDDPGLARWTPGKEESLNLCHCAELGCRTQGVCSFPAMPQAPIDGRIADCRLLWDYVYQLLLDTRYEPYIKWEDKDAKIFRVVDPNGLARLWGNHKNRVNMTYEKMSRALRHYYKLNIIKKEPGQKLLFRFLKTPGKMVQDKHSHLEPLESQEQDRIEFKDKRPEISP
Method in brief: as §1

ELF5 = biological target: T11, ELF5 (Homo sapiens, UniProt Q9UKW6-2 1-255); details: protein: recombinant; tags: N-terminal GST; dsDNA, one strand shown
T11 sequence: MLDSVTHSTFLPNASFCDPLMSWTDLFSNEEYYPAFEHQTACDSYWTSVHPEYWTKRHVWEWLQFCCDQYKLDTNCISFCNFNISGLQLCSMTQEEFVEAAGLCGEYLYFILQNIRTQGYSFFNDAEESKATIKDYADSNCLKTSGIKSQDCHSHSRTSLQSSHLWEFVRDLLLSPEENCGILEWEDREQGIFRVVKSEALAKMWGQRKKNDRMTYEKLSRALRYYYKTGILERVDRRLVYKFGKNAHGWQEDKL
Method in brief: as §1

ETV3 = biological target: T12, ETV3 (Homo sapiens, UniProt P41162-2 1-143); details: protein: recombinant; tags: N-terminal GST; dsDNA, one strand shown
T12 sequence: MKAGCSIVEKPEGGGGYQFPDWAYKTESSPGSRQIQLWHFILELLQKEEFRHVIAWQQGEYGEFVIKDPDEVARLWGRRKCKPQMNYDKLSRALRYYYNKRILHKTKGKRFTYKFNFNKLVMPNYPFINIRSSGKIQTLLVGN
Method in brief: as §1

ETV6 = ETV6 (Homo sapiens, UniProt P41212 1-452); details: protein: recombinant; tags: N-terminal GST; dsDNA, one strand shown
Method in brief: as §1

Sequence of ETV1 (P50549 whole entry): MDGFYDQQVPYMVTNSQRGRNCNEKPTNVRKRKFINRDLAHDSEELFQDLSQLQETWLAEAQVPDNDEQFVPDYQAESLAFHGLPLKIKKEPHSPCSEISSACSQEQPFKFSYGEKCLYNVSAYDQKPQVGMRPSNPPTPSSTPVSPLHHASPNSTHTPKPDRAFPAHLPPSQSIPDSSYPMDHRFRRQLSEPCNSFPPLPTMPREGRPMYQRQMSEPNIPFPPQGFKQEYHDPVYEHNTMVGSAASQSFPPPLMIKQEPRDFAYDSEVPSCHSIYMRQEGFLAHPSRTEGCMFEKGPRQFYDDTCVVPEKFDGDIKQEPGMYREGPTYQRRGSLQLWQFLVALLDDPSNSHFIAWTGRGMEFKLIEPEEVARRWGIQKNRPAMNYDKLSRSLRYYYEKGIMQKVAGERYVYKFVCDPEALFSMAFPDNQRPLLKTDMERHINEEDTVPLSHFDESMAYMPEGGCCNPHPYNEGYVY
Sequence of ELF4 (Q99607 whole entry): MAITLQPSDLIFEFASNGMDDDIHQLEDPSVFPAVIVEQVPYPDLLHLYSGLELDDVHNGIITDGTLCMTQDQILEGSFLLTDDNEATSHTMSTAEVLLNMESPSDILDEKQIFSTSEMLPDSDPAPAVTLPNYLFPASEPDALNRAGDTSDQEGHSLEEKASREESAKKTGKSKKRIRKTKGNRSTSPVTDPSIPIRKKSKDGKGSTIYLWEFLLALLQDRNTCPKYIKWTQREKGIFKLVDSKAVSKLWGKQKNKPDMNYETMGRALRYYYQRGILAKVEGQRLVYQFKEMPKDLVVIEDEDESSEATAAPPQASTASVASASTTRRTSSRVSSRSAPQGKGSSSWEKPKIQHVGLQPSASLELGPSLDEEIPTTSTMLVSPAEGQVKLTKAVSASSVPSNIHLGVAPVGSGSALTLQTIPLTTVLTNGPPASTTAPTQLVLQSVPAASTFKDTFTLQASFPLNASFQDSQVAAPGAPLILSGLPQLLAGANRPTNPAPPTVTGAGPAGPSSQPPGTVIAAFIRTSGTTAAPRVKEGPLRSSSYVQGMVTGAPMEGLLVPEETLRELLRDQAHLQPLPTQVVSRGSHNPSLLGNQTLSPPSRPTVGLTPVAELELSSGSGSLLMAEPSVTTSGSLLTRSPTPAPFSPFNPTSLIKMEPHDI
Sequence of CRX (O43186 whole entry): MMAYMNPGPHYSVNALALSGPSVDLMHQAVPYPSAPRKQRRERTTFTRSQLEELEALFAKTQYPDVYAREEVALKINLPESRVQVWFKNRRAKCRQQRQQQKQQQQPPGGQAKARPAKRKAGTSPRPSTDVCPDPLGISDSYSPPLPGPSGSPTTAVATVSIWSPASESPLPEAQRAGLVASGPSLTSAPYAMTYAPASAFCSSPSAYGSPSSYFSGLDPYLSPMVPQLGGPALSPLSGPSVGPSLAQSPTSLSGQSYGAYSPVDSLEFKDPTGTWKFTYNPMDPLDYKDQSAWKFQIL
Sequence of ETV6 (P41212 whole entry): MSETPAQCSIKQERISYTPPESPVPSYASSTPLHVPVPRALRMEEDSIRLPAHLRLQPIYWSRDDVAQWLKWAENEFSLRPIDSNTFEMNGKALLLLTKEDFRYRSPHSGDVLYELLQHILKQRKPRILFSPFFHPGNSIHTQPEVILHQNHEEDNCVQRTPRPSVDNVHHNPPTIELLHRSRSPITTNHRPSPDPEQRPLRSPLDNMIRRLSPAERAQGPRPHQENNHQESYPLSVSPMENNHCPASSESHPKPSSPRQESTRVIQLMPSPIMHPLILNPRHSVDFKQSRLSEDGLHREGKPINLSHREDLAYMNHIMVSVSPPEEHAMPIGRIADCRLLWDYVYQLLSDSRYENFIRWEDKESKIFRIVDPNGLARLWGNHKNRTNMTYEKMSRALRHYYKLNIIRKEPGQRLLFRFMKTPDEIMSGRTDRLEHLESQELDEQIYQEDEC
Sequence of HSF1 (Q00613 whole entry): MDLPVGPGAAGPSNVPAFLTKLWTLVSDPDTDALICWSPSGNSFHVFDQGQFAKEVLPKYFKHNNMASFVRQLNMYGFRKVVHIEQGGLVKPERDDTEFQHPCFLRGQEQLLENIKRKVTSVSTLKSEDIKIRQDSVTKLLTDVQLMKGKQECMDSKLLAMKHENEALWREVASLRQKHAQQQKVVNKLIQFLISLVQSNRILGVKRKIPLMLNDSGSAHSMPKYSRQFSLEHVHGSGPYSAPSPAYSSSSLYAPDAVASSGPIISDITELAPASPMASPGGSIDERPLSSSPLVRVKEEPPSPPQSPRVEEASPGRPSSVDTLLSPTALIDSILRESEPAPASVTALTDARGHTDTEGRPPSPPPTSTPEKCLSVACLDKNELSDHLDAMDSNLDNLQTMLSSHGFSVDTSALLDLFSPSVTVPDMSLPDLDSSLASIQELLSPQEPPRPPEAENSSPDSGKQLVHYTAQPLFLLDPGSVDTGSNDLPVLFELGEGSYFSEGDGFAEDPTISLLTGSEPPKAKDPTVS
Sequence of ETV5 (P41161 whole entry): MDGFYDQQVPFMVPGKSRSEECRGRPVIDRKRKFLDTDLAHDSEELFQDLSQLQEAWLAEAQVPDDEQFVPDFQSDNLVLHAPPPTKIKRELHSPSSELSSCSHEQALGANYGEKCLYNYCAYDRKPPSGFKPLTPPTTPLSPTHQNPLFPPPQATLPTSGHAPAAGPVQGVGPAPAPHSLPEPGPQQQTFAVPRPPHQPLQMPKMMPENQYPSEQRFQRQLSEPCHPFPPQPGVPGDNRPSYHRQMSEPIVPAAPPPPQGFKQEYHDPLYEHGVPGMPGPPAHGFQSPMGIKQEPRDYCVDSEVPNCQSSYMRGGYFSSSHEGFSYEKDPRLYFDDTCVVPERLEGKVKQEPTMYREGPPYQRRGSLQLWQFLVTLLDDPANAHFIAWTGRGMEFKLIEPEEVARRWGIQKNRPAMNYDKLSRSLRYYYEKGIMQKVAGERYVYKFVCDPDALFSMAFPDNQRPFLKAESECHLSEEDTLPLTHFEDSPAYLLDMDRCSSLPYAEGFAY

Sequence	binding signal (FEV)	binding signal (ETV5)	binding signal (HSF1)	binding signal (SPIC)	binding signal (ELF4)	binding signal (ELK4)	binding signal (ETV2)	binding signal (ELF3)	binding signal (CRX)	binding signal (ETV1)	binding signal (ERF)	binding signal (ETV3L)	binding signal (ETS2)	binding signal (SPDEF)	binding signal (ETV7)	binding signal (ELF5)	binding signal (ETV3)	binding signal (ETV6)
ACCGAT	1.06 fold enrichment (6-mer frequency, TF over GST control)	1.08 fold enrichment (6-mer frequency, TF over GST control)	1.14 fold enrichment (6-mer frequency, TF over GST control)	1.33 fold enrichment (6-mer frequency, TF over GST control)	1.24 fold enrichment (6-mer frequency, TF over GST control)	1.15 fold enrichment (6-mer frequency, TF over GST control)	1.19 fold enrichment (6-mer frequency, TF over GST control)	1.22 fold enrichment (6-mer frequency, TF over GST control)	1.24 fold enrichment (6-mer frequency, TF over GST control)	1.12 fold enrichment (6-mer frequency, TF over GST control)	1.05 fold enrichment (6-mer frequency, TF over GST control)	1.11 fold enrichment (6-mer frequency, TF over GST control)	1.11 fold enrichment (6-mer frequency, TF over GST control)	1.05 fold enrichment (6-mer frequency, TF over GST control)	1.08 fold enrichment (6-mer frequency, TF over GST control)	1.04 fold enrichment (6-mer frequency, TF over GST control)	1.13 fold enrichment (6-mer frequency, TF over GST control)	1.08 fold enrichment (6-mer frequency, TF over GST control)
ATGAAA	1.13 fold enrichment (6-mer frequency, TF over GST control)	1.12 fold enrichment (6-mer frequency, TF over GST control)	1.16 fold enrichment (6-mer frequency, TF over GST control)	1.24 fold enrichment (6-mer frequency, TF over GST control)	1.2 fold enrichment (6-mer frequency, TF over GST control)	1.21 fold enrichment (6-mer frequency, TF over GST control)	1.15 fold enrichment (6-mer frequency, TF over GST control)	1.19 fold enrichment (6-mer frequency, TF over GST control)	1.08 fold enrichment (6-mer frequency, TF over GST control)	1.2 fold enrichment (6-mer frequency, TF over GST control)	1.21 fold enrichment (6-mer frequency, TF over GST control)	1.16 fold enrichment (6-mer frequency, TF over GST control)	1.15 fold enrichment (6-mer frequency, TF over GST control)	1.06 fold enrichment (6-mer frequency, TF over GST control)	1.07 fold enrichment (6-mer frequency, TF over GST control)	1.13 fold enrichment (6-mer frequency, TF over GST control)	1.1 fold enrichment (6-mer frequency, TF over GST control)	1.1 fold enrichment (6-mer frequency, TF over GST control)

— article PMC7862700, “An all-to-all approach to the identification of sequence-specific readers for epigenetic DNA modifications on cytosine”
